Screens: PubChem BioAssay, several laboratories
In the library only some 1.1% were active in any assay of this set; here they are far more common.
VLA-4 inh: inhibition in a human VLA-4 binding assay; 330,000 compounds, 0.2% hits; VLA-4 expressing cells, ligand binding flow cytometry; P13612; AID 2557; inhibition, % (about 7 µM as worked out from the volumes in the protocol); in the data active = inhibition above about 50%
NTR1 ag: NTR1 (human) agonism | P30989 | AID 493036 | 330,000 compounds, 0.17% hits | activation, % at 20 µM | NTR1-U2OS beta-arrestin-GFP spot imaging, agonist mode;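 active = activation at or above 40% of the spot to cytoplasm intensity ratio, with at least 20 cells analyzed; inconclusive = wells under 20 cells, flagged as cytotoxic or low count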;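 also: 0% = DMSO without peptide and 100% = 100 nM NTR1 peptide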
AI-2 QS mod: modulators of Vibrio harveyi AI-2 quorum sensing system; Vibrio harveyi JMH597 AI-2 luminescence/OD600 ratio, 9 h; stronger effect = lower value; strain lacks LuxN and CqsS sensors; 0 = neutral-control median; activity change, % at 7.5 µM; 300,000 compounds, 0.4% hits; AID 2094; in the data active = activity change below about -75%, passing the limit was not always enough; inconclusive = no clear call, values can overlap the other calls;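 also: luminescence divided by OD600 gain over 9 h not by final OD600 alone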
DSG3 Ab inh: inhibitors of pemphigus antibody binding to human desmoglein-3. P32926. DSG3-coupled beads, scFv-anti-DSG3-GFP binding, flow cytometry; stronger effect = lower value. binding (percent of control), % at 10 µM. 310,000 compounds, 0.48% hits;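 active = binding more than 3 SD below its plate's average and above zero; inconclusive = below that plate limit but binding exactly zero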
The depositor's hits bear a star; i = inactive; ? = inconclusive; nt = not tested or not shown; ! = not confirmed by another sample.

SMILES	VLA-4 inh	NTR1 ag	AI-2 QS mod	DSG3 Ab inh
Fc1cccc(C2CCCCN2Cc2nc(C3CC3)no2)c1 (stereo unspecified)	-4	0	26	98
O=c1cc(-c2ccccc2)oc2cc(O)c(O)c(O)c12	-10	18	nt	97
OCC[C@H]1C[C@H](O)[C@@H](O)[C@@]2(CCc3ccccc3O2)O1	-1	1	nt	106
CCCCCC(=O)Nc1nc(C)c(-c2csc(Nc3cc(Cl)ccc3OC)n2)s1	20	13	10	79*
CCCn1c(C)nc2c(c1=O)c1nc3ccccc3nc1n2-c1ccccc1	nt	nt	nt	88*
COc1ccccc1N1CCN(S(=O)(=O)CCNC(=O)C23CC4CC(CC(C4)C2)C3)CC1	37	3	15	?
O=C(NCC1CCCO1)C(=O)N/N=C/c1cc(Cl)ccc1O (stereo unspecified)	-1	2	-90*	106
O=c1c2ccccc2sn1-c1cc(S(=O)(=O)N2CCOCC2)ccc1N1CCCC1	1	14	40	72
COc1cc(CC(NC(C)=O)C(=O)NC2CCN(C(=O)Nc3ccccc3Cl)CC2)cc(OC)c1 (stereo unspecified)	3	0	38	104
Cc1ccc(C(=O)NC(=S)NCC(=O)c2ccccc2)cc1	1	2	10	-20*
CC1(C)Cc2ccccc2C(/C(=N\Nc2cccc(Cl)c2)C(N)=O)=N1	6	6	0	68*
COc1ccccc1NC(=O)N(C)C[C@H]1Oc2ncc(C#CCN(C)C)cc2C(=O)N([C@H](C)CO)C[C@H]1C	nt	nt	nt	106
O=C1c2c(O)cc(O)cc2O[C@H](c2ccc(O)c(O)c2)[C@H]1O	6	2	-6	116
COC(=O)Cc1ccc(NC(=O)c2ccc(NC(=O)c3ccco3)cc2)cc1	-3	0	7	98
COc1ccc(NC(=O)c2ccc(-c3ccc(OC)cc3)s2)cc1	18	1	11	55*
COc1ccc(C(=O)Nc2ccc3oc(-c4cccc(F)c4)nc3c2)cc1OC	36	8	20	52*
O=C1Nc2ccc(Br)cc2C1=C1CCCCC1	12	4	24	122
COc1ccc(/C=C(\C#N)C(=O)OCC(=O)NC2CC2)cc1	8	-1	-4	58*
Cc1ccccc1NC1=C/C(=N\S(=O)(=O)c2cccs2)c2ccccc2C1=O	1	40*	27	97
O=C(Nc1ccc(NC(=O)c2ccco2)cc1)c1ccco1	0	0	10	102
COc1cc(N)c(Cl)cc1C(=O)OCC(=O)NCC1CCCO1 (stereo unspecified)	18	-2	nt	96
Cc1ccc(C)n1Cc1ccc(C(=O)O)cc1	1	1	nt	68*
CCCCCCCCCCC[N+](C)(C)CC/C=C1/c2ccccc2Sc2ccc(Cl)cc21	-50	19	-145*	108
O=C(COC(=O)Cc1c[nH]c2ccccc12)Nc1cc(S(=O)(=O)N2CCOCC2)ccc1Cl	3	1	nt	101
COc1ccc(S(=O)(=O)Nc2ccc(NC(C)=O)cc2)cc1Br	29	0	35	97
SMILES	VLA-4 inh	NTR1 ag	AI-2 QS mod	DSG3 Ab inh
COc1ccc(CC(=O)Nc2cccc(-c3csc(C)n3)c2)cc1	2	2	16	-20*
Nc1nc(N)nc(-c2ccccc2-c2nc(N)nc(N)n2)n1	17	0	15	74*
Cc1ccc(NC(=O)COC(=O)c2cc(Cl)ccc2[N+](=O)[O-])cc1	-3	0	-92*	101
COc1ccc(OC)c(CNC(=O)CCCc2cn(C)c3ccccc23)c1	19	-1	12	105
O=C(CSc1nc(-c2ccccc2Cl)ns1)NCc1ccc2c(c1)OCO2	34	0	14	75*
O=C1COc2ccc(C(=O)COC(=O)CCCOc3ccccc3)cc2N1	nt	nt	nt	82*
COc1ccccc1Nc1ccc(N)cc1	-2	1	4	39*
Cc1ccc(N(CC(=O)NC(C)(C)C)C(=O)CNC(=O)c2cccs2)c(C)c1	2	0	10	81*
N#CC1=C(SCc2ccccc2)NC(=O)CC1c1cccc(O)c1 (stereo unspecified)	29	-1	18	83*
Cc1snc(S(=O)(=O)/C(C#N)=N/Nc2cccc(C(F)(F)F)c2)c1C#N	16	0	20	74*
C[C@@H]1CN([C@H](C)CO)C(=O)c2cc(Br)cnc2O[C@@H]1CN(C)C(=O)Nc1ccccc1	nt	nt	nt	97
COc1ccc(S(=O)(=O)N2CCN(CC(=O)Nc3ccccc3OC)CC2)cc1	-1	4	14	75*
COc1ccc(C(=O)Nc2ccc3[nH]ccc3c2)cc1OC	-6	0	-45	85*
O=C1C=CC(=O)N1Cc1ccccc1	54*	3	0	92
O=C(NC1CCCc2ccccc21)c1ccc(Br)cc1 (stereo unspecified)	15	1	12	108
CCN(C(=O)CSc1nc2ccc(C)cc2[nH]1)C1CCS(=O)(=O)C1 (stereo unspecified)	6	1	nt	nt
CCCc1cc(=O)oc2cc(OCC(=O)N3CCOCC3)c(Cl)cc12	8	0	27	106
COc1ccc(C2=NOC(C(=O)Nc3cccc(O)c3)C2)cc1 (stereo unspecified)	8	0	31	82*
Cc1cccc(OCC(=O)Oc2ccc(Cl)cc2)c1	2	1	26	nt
COc1ccc(CC(=O)Nc2ccc(S(=O)(=O)Nc3cc(C)on3)cc2)cc1	-3	2	-92*	nt
CC(C)(C)N1CC(C(=O)Nc2ccc(C(N)=O)cc2)CC1=O (stereo unspecified)	nt	nt	nt	104
COc1ccc(CC(=O)OCc2cc3ccccc3[nH]c2=O)cc1	-6	0	29	104
Cc1ccc2nc(Cl)c(CNCc3ccccc3)cc2c1	-3	0	-82*	102
COc1ccc(C(C#N)CC(=O)c2ccc(OC)c(OCc3ccccc3)c2)cc1OC (stereo unspecified)	nt	nt	nt	104
COc1ccccc1C(=O)N/N=C(\C)c1ccc(NC(=O)C2CC2)cc1	-6	2	11	2.4*
SMILES	VLA-4 inh	NTR1 ag	AI-2 QS mod	DSG3 Ab inh
CCN(CC)C(=O)c1[nH]cnc1C(=O)NCc1ccccc1	12	1	nt	98
O=C(CC1C=CCC1)Nc1ccccc1 (stereo unspecified)	nt	nt	nt	118
COc1ccc(/C=N/NC(=O)CCN2CCN(c3ccccc3)CC2)c(OC)c1OC	11	-1	8	106
O=C1COc2ccc(C(=O)COC(=O)Cc3ccc(F)cc3)cc2N1	0	0	-82*	107
Cc1ccc(NC(=O)COc2ncnc3sccc23)cc1S(=O)(=O)N(C)C	20	0	-78*	100
COc1ccc(CNC(=O)O[C@H]2CN(C(=O)OC(C)C)N(C(=O)OC(C)C)[C@@H]3CN(S(=O)(=O)c4ccc(C)cc4)C[C@]23O)cc1OC	nt	nt	nt	114
